Measured values reported in PubChem BioAssay (NCI).
About 79,000 compounds went through this panel and 15% of them were active in at least one assay; those are over-represented in the sample as a whole. Unmarked numbers belong to inactive results. Calls of active or inactive are those of the source. Cut-off read from the data, not from the text of the source: active = growth inhibition above about 70%; inactive = the rest.

What was measured:
[1] = NCI Yeast Anticancer Drug Screen. Data for the rad50 strain (AID 155);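 note: 0% = growth of vehicle-only cultures of the same strain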; details: S. cerevisiae rad50 strain growth inhibition, hits give high values
In short: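 Readout: growth inhibition relative to vehicle-treated cultures. Compound exposure was carried out in a genetically defined yeast strain deficient in DNA damage repair.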

[2] = NCI Yeast Anticancer Drug Screen. Data for the mec2-1 strain (AID 157); details: S. cerevisiae mec2-1 strain, hits give high values
In short: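 Mutant yeast (mec2-1) grown with compound; growth inhibition relative to vehicle control reported.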

[3] = NCI Yeast Anticancer Drug Screen. Data for the sgs1 mgt1 strain (AID 161);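 note: 0% = growth of cultures given vehicle only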; details: S. cerevisiae sgs1 mgt1 strain, hits give high values
In short: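 Percent growth inhibition was derived by comparing compound-exposed mutant yeast with vehicle-exposed cultures. The strain carries alterations in DNA damage repair.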

[4] = NCI Yeast Anticancer Drug Screen. Data for the cln2 rad14 strain (AID 165);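 note: 0% = growth equal to vehicle treated cultures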; details: S. cerevisiae cln2 rad14 strain, hits give high values
In short: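 Readout is yeast growth inhibition versus vehicle-treated controls, using a strain with cln2 and rad14 alterations exposed to compound.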

[5] = NCI Yeast Anticancer Drug Screen. Data for the bub3 strain (AID 167); details: S. cerevisiae bub3 mutant strain, hits give high values
In short: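 Readout: yeast growth inhibition, expressed relative to vehicle-only wells. The test organism is a mutant strain from a panel with lesions in DNA repair or checkpoint genes.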

[6] = NCI Yeast Anticancer Drug Screen. Data for the mlh1 rad18 strain (AID 175); details: S. cerevisiae mlh1 rad18 strain growth inhibition, hits give high values
In short: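 Genetically defined yeast (DNA repair-deficient) exposed to compounds; growth inhibition determined relative to vehicle.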

[7] = at 5.0 µM (retest, dose inferred, filed as 0.5)
[8] = at 50.0 µM (retest, dose inferred, filed as 5.0)

SMILES	growth inhibition [1, 7]	growth inhibition [1, 8]	growth inhibition ([1]; at 50.0 µM)	growth inhibition [2, 7]	growth inhibition [2, 8]	growth inhibition ([2]; at 50.0 µM)	growth inhibition [3, 7]	growth inhibition [3, 8]	growth inhibition ([3]; at 50.0 µM)	growth inhibition [4, 7]	growth inhibition [4, 8]	growth inhibition ([4]; at 50.0 µM)	growth inhibition [5, 7]	growth inhibition [5, 8]	growth inhibition ([5]; at 50.0 µM)	growth inhibition [6, 7]	growth inhibition [6, 8]	growth inhibition ([6]; at 50.0 µM)
OC1(C2CCCCC2)c2ccccc2Cc2ccccc21	6%	80% (active)	97.2% (active)	13%	76% (active)	98% (active)	12%	93% (active)	96.4% (active)	-1%	86% (active)	95.4% (active)	9%	90% (active)	96.8% (active)	7%	90% (active)	97% (active)
O=[N+]([O-])OC1CCCC(O[N+](=O)[O-])c2c1n([O-])c1ccccc1[n+]2=O (stereo not given)	53%	91% (active)	89.3% (active)	40%	86% (active)	21.2%	58%	94% (active)	82.5% (active)	39%	84% (active)	47.1%	19%	73% (active)	17.5%	53%	94% (active)	84% (active)
CCCCCCCCCCCCCCCC[N+](C)(CCO)Cc1cnc[nH]1 (stereo not given)	97% (active)	98% (active)	90.2% (active)	97% (active)	99% (active)	87.4% (active)	98% (active)	99% (active)	90.8% (active)	98% (active)	99% (active)	86.8% (active)	99% (active)	99% (active)	88% (active)	94% (active)	98% (active)	88.6% (active)
COc1ccc([C@H]2c3cc4c(cc3OC(O)(CO)[C@H]2C(=O)O)OCO4)c(OC)c1 (stereo not given in full) (tested in a mixture with another compound)	9%	63%	57%	15%	48%	48.4%	0%	44%	44.1%	0%	35%	28%	-5%	76% (active)	54.5%	6%	86% (active)	80.5% (active)
O=[N+]([O-])c1ccc(-c2nc3ccc(F)cc3[nH]2)o1	73% (active)	99% (active)	99.6% (active)	90% (active)	99% (active)	99.8% (active)	86% (active)	100% (active)	99.7% (active)	34%	98% (active)	98.5% (active)	70% (active)	100% (active)	99.7% (active)	94% (active)	99% (active)	99.7% (active)
CN(C)CC(C)(C)/C(=N\Nc1ccccc1)c1ccccc1	6%	82% (active)	5.6%	3%	86% (active)	-5.2%	51%	95% (active)	4.55%	25%	62%	38.9%	30%	93% (active)	98% (active)	22%	80% (active)	33%
NC(=O)c1nnn(Cc2cc(Cl)c(C(=O)c3ccc(Cl)cc3)c(Cl)c2)c1N	2%	98% (active)	57.2%	3%	99% (active)	98.9% (active)	2%	99% (active)	50.3%	1%	98% (active)	98.6% (active)	5%	99% (active)	98.8% (active)	13%	94% (active)	98.8% (active)
O=C1CCCC/C1=C(\Br)I	35%	99% (active)	89.1% (active)	31%	100% (active)	92.3% (active)	28%	100% (active)	91.2% (active)	19%	93% (active)	91.4% (active)	45%	100% (active)	89.1% (active)	31%	99% (active)	93% (active)
O=C(Nc1cc(Cl)cc(Cl)c1)OCCCl	53%	87% (active)	90.8% (active)	32%	77% (active)	93% (active)	36%	84% (active)	93.8% (active)	24%	63%	92% (active)	41%	88% (active)	92.6% (active)	53%	93% (active)	92.5% (active)
CCN(CC)Cc1cc(N=Nc2c(O)ccc3c(N=Nc4ccc(O)c(CN(CC)CC)c4)c(O)ccc23)ccc1O	62%	86% (active)	96.4% (active)	-2%	53%	85.4% (active)	1%	76% (active)	94.3% (active)	-7%	56%	56.6%	-1%	61%	65.8%	-1%	72% (active)	93.7% (active)
